The structures appear in SMILES notation. The source made the active and inactive calls. Unless noted, no rule for the calls is given here.

The text below walks through data of PubChem BioAssay.

Assay [1] deals with Wnt5a (protein binding on small-molecule microarray). The assay can be described thus: Wnt5a binders on small-molecule microarray, primary screen, biophysical, 635/667 nm fluorescence (AID 1142).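 Also: fluorescence read at 667 nm with signal to noise per printed feature.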 Conditions: 635 nm fluorescence, higher = more signal.
Assay [2] can be described thus: cell viability in Huh7 cells, primary screen, cytotoxicity control for HCV replication inhibitor project, CellTiter-Glo luminescence, basal, 48 h (AID 1143).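 Also: Huh7 hepatoma cells carrying a hepatitis C replication reporter with no stimulus; test concentration not given here.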 The note with it: Huh7 HCV replicon, higher = more signal, called active from +8 up or from −8 down. A general note: In ATP-based viability assays light output follows the ATP content of the culture.
Assay [3] in a line: P. aeruginosa biofilm formation inhibitors, primary screen, PAO1 strain, BacTiter-Glo luminescence, LB-PBS (AID 1144). Conditions: 12 h, higher = more signal.
The nature of assay [4]: CREB reporter modulators without forskolin, primary screen, cell-based, PC12, CRE-LacZ reporter, unstimulated (AID 1145). Conditions: no forskolin, luminescence, 4.5 h, higher = more signal, called active from +8 up or from −8 down.
A short description of assay [5]: CREB reporter modulators under forskolin, primary screen, cell-based, PC12, CRE-LacZ reporter, forskolin-stimulated (AID 1146).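 Also: PC12 cells with 6xCRE LacZ reporter stimulated by forskolin 10 µM; beta-galactosidase reporter signal reflecting CREB driven transcription.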 The note with it: luminescence, 4.5 h, higher = more signal, called active from +8 up or from −8 down.
Assay [6] addresses Streptavidin (Streptomyces avidinii) (UniProt P22629). The assay can be described thus: streptavidin binders on small-molecule microarray, primary screen, artefact control for SMM compound annotation, biophysical, 635/667 nm fluorescence (AID 1147).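 Also: signal reflects streptavidin binding to arrayed compounds as a control protein.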 The note with it: streptavidin binding, higher = more signal.
Assay [7] is described as follows: small-molecule binders of probe aInhba, primary screen, biochemical, small-molecule microarray, 635/667 nm fluorescence (AID 1148).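 Also: score merges 667nm spot fluorescence with signal-to-noise for antibody binding to printed compounds.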 The note with it: higher = more signal.
The target of assay [8] is Torsin-1A (Homo sapiens) (UniProt O14656). As to the kind of experiment: torsin A binders from cell lysate, primary screen, small-molecule microarray, wild-type, 635/667 nm (AID 1149). The note with it: COS7 hTOR1A-WT lysate, 635 nm fluorescence, higher = more signal.
The target is the same in assay [9]. As to the kind of experiment: small-molecule binders of mutant TOR1A in lysate, primary screen, cell lysate, small-molecule microarray, COS7 lysate, 635/667 nm fluorescence (AID 1150).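 Also: score pools 667 nm emission and signal to noise measuring lysate protein binding.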 The note with it: COS7 hTOR1A mutant lysate, 635 nm fluorescence, higher = more signal.
In assay [10] the test system is Sonic hedgehog protein (Shh). The assay can be described thus: small-molecule binders of Shh protein, primary screen, biochemical, small-molecule microarray, 635/667 nm fluorescence (AID 1151).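 Also: Shh protein binding to compounds spotted on small-molecule microarray slides; score combines spot fluorescence intensity with signal-to-noise across triplicate slides.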 The note with it: small-molecule microarray binding, 635 nm fluorescence; higher = more signal.
Assay [11] can be described thus: E. coli DRC41 culture turbidity changes, primary screen, E. coli filamentation inducer project, strain DRC41, OD650, 48 h (AID 1152).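 Also: E. coli MC1000 strain DRC41 lacking acrAB efflux pump and sulA.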 The note with it: E. coli DRC41 (acrAB sulA), higher = more signal, called active from +8 up or from −8 down.
Assay [12] can be described thus: small-molecule binders of probe aLefty1, primary screen, biochemical, small-molecule microarray, 635/667 nm fluorescence (AID 1153).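 Also: score merges spot fluorescence with signal-to-noise ratio from the scanned slide images.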 The note with it: higher = more signal.
Assay [13] in a line: PSAC antagonists in infected red cells, primary screen, cell-based, P. falciparum Indochina, OD700, 1 h (AID 1154). Conditions: P. falciparum Indochina infected RBC osmotic lysis, higher = more signal, called active from +8 up or from −8 down.
Assay [14] can be described thus: PSAC antagonists in infected red cells, primary screen, cell-based, P. falciparum Indochina, OD700, 2 h (AID 1155).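 Also: lysis reports solute entry through the parasite surface anion channel PSAC; channel blockers reduce lysis of infected cells.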 The note with it: P. falciparum Indochina infected erythrocytes, osmotic lysis OD700; higher = more signal, called active from +8 up or from −8 down.
Assay [15] can be described thus: osmotic lysis modulators in infected erythrocytes, primary screen, PSAC antagonist project, cell-based, P. falciparum Indochina, OD700, 3 h (AID 1156). The note with it: higher = more signal, called active from +8 up or from −8 down.
A short description of assay [16]: PSAC antagonists in infected red cells, primary screen, cell-based, P. falciparum Indochina, OD700, 18 h (AID 1157). Conditions: P. falciparum Indochina infected erythrocytes, osmotic lysis OD700, 18 h; higher = more signal, called active from +8 up or from −8 down.
A short description of assay [17]: modulators of S6 phosphorylation in cells, primary screen, cell-based, A549, cytoblot, luminescence, serum-stimulated (AID 1158).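 Also: serum-stimulated A549 lung adenocarcinoma cells; signal is phosphorylated S6 detected by cytoblot immunostaining with HRP secondary.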 Conditions: A549 phospho-S6 cytoblot, 5 h, higher = more signal.
Assay [18] concerns the target NADPH oxidase 2 (Homo sapiens) (UniProt P04839). The assay can be described thus: NOX2-dependent H2O2 signal modulators, primary screen, NOX inhibitor project, cell-based, HEK293-NOX2, PMA-stimulated, Amplex Red fluorescence (AID 1159). Also: test concentration not given here. The note with it: 45 min, higher = more signal, called active from +8 up or from −8 down.
The target in assay [19] is NADPH oxidase 4 (Homo sapiens) (UniProt Q9NPH5). The assay can be described thus: NOX4-dependent H2O2 signal modulators, primary screen, NOX inhibitor project, cell-based, HEK293-NOX4, tetracycline-induced, Amplex Red fluorescence (AID 1160). Conditions: 45 min, higher = more signal, called active from +8 up or from −8 down.
The target of assay [20] is NADPH oxidase 5 (Homo sapiens) (UniProt Q96PH1). The assay can be described thus: NOX5-dependent H2O2 signal modulators, primary screen, NOX inhibitor project, cell-based, HEK293-NOX5, Amplex Red fluorescence (AID 1161). Conditions: HEK293-NOX5, ionomycin, 45 min, higher = more signal.
Chain of NADPH oxidase 5 (Homo sapiens) (Q96PH1 whole entry, looked up): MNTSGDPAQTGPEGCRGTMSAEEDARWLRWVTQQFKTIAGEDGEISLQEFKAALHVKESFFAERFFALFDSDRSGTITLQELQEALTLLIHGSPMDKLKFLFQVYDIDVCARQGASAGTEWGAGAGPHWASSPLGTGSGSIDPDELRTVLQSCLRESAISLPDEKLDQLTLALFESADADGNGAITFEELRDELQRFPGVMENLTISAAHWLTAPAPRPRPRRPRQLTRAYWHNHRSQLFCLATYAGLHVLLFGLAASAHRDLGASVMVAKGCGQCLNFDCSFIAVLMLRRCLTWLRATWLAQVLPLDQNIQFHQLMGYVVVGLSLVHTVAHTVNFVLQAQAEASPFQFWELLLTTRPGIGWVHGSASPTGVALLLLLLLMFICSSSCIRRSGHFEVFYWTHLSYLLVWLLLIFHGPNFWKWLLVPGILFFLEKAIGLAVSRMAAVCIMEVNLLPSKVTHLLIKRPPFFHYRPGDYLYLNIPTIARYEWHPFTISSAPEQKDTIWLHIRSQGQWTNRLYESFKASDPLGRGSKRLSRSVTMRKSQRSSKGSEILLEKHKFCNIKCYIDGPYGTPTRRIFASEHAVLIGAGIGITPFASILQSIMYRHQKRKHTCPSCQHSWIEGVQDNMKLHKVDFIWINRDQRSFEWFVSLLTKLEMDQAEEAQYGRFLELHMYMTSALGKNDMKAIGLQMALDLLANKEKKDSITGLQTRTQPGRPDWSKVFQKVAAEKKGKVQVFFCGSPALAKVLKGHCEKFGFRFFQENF

Chain of Torsin-1A (Homo sapiens) (O14656 whole entry, looked up): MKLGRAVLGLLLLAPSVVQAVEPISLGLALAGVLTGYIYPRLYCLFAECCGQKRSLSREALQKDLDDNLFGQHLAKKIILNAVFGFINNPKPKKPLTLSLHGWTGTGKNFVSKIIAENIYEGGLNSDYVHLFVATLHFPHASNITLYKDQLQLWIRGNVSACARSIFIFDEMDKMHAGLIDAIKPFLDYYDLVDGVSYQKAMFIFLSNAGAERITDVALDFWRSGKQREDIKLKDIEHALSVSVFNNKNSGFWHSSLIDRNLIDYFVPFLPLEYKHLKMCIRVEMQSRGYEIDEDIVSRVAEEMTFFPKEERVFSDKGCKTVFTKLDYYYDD
Chain of NADPH oxidase 2 (Homo sapiens) (P04839 whole entry, looked up): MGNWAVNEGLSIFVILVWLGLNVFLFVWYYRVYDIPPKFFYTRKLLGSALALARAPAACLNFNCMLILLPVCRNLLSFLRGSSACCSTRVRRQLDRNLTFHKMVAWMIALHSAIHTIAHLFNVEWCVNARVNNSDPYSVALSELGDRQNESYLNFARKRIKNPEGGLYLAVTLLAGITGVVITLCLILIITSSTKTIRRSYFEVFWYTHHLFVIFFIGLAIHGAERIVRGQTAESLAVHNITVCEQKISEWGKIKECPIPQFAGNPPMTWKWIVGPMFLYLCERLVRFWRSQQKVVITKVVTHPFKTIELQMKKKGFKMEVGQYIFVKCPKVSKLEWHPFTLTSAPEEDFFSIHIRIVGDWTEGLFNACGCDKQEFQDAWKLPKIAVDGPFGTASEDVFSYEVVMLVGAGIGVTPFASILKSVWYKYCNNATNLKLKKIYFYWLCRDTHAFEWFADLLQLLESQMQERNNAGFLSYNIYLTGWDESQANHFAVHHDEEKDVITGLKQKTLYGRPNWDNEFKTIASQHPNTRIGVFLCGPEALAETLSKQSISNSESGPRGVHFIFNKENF
Chain of NADPH oxidase 4 (Homo sapiens) (Q9NPH5 whole entry, looked up): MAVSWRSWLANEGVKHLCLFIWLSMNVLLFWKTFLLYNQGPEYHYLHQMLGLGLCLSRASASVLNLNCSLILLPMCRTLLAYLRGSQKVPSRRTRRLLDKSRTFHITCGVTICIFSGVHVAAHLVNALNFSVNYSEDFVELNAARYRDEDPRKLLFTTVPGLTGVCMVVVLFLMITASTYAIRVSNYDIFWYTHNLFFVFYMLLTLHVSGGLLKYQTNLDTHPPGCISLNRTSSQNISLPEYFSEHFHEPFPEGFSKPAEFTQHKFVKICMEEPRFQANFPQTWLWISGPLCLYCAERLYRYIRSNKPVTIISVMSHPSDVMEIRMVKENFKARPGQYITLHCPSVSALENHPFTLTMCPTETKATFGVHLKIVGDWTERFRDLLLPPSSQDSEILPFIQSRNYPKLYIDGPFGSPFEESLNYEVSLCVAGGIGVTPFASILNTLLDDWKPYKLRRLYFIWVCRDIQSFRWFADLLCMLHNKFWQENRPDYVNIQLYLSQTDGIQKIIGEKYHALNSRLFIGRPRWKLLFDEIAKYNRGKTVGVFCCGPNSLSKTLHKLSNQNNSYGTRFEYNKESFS
Chain of Streptavidin (Streptomyces avidinii) (P22629 whole entry, looked up): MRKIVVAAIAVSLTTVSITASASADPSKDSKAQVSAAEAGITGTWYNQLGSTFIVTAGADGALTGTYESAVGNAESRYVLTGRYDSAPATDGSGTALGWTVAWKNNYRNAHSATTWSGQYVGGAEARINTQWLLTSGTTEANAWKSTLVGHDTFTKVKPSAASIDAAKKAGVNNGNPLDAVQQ

With `O=C1O[C@@H](c2ccccc2)[C@@H](c2ccccc2)N2[C@@H](c3ccccc3OCCO)[C@]3(C(=O)Nc4ccc(C#CC5(O)CCCCCC5)cc43)[C@@H](C(=O)N3CCCCCCC3)[C@H]12`, the composite z-score in [1] was 2.35; in [6] it was 2.41; in assay [7], 2.16; with Torsin-1A (Homo sapiens) [8] it was 3.29; in the assay with Torsin-1A (Homo sapiens) [9], 3.08; in assay [10], 2.06. In addition, the composite z-score in assay [12] amounted to 3.07. Further, the z-score in assay [2] was -5.6 (inactive); in assay [3] it was -0.349 (inactive); in [4], -0.168 (inactive); in assay [5], 0.306 (inactive); in assay [11] it was 0.177 (inactive); in [13], 1.14 (inactive). Besides, the z-score in assay [14] is -0.256 (inactive); in assay [15], 0.786 (inactive); in assay [16], -1.64 (inactive); in [17] it was 1.76; in assay [18], -0.21 (inactive); in [19], -0.596 (inactive). Further, the z-score in assay [20] is 0.147.
For the compound `CC(C)N1CC=CC23O[C@@H]4/C=C\CCCOC(=O)C4[C@H]2C(=O)N(C(C)CO)[C@@H]3C1=O` (stereo not given in full), the composite z-score in assay [1] is -0.603; in [6], -0.938; in assay [7] it was -0.176; with Torsin-1A (Homo sapiens) [8], -2.23; with Torsin-1A (Homo sapiens) [9] it was -0.913; in [10], -0.413. The composite z-score in assay [12] was -0.195. For the same compound, the z-score was 0.282 (inactive) in assay [2]; -2.11 (inactive) in [3]; -1.58 (inactive) in [4]; -0.869 (inactive) in [5]; 2.12 (inactive) in assay [11]; 1.2 (inactive) in [13]. For the same compound, the z-score in [14] was 0.0831 (inactive); in [15] it was 1.07 (inactive); in assay [16], 0.429 (inactive); in assay [17], 0.979; in assay [18] it was 0.667 (inactive); in assay [19] it was 0.142 (inactive). This compound yielded a z-score in [20] of 0.883.
On to `O=C1O[C@H](c2ccccc2)[C@H](c2ccccc2)N2[C@H]1[C@@H](C(=O)Nc1nc3ccccc3s1)[C@]1(C(=O)Nc3ccccc31)[C@H]2c1ccccc1OCCO`, for which the composite z-score is -0.023 in [1]; 1.25 in [6]; 0.161 in assay [7]; 0.869 with Torsin-1A (Homo sapiens) [8]; 1.11 with Torsin-1A (Homo sapiens) [9]; 0.465 in assay [10]. The composite z-score in assay [12] was 0.347. In addition, the z-score is -4.68 (inactive) in [2]; -0.804 (inactive) in assay [3]; 0.272 (inactive) in assay [4]; 0.519 (inactive) in assay [5]; 0.185 (inactive) in [11]; 7.3 (inactive) in [13]. The z-score was 5.1 (inactive) in assay [14]; -5.41 (inactive) in assay [15]; 1.79 (inactive) in assay [16]; 0.354 in assay [17]; 1.47 (inactive) in assay [18]; 0.862 (inactive) in assay [19]. The compound also returned a z-score in assay [20] of 1.86.
`CC(C)c1ccc(NN2C(C(O)C3=C[C@H]4C[C@@H](C3)C4(C)C)C=CC3C(=O)N(c4ccccc4)C(=O)C32)cc1` (stereo not given in full): the composite z-score was 0.747 in assay [1]; 1.56 in assay [6]; 0.234 in assay [7]; 0.281 with Torsin-1A (Homo sapiens) [8]; 0.562 with Torsin-1A (Homo sapiens) [9]; -0.0766 in assay [10]. The composite z-score in [12] stood at 0.587. The z-score is -0.005 (inactive) in assay [2]; -0.335 (inactive) in assay [3]; 0.443 (inactive) in [4]; 0.551 (inactive) in [5]; -0.736 (inactive) in assay [11]; 1.8 (inactive) in assay [13]. Further, the z-score in assay [14] was 1.13 (inactive); in [15], 0.0675 (inactive); in assay [16], 1.37 (inactive); in assay [17] it was -0.578; in assay [18] it was -0.843 (inactive); in assay [19], -3.08 (inactive). In assay [20], this compound registered a z-score of -1.62.
